# How the values were obtained:
# [1] = target: T1, Serine/threonine-protein kinase Sgk2 (Homo sapiens) (UniProt Q9HBY8); conditions: at 1 µM
# T1 sequence (whole entry): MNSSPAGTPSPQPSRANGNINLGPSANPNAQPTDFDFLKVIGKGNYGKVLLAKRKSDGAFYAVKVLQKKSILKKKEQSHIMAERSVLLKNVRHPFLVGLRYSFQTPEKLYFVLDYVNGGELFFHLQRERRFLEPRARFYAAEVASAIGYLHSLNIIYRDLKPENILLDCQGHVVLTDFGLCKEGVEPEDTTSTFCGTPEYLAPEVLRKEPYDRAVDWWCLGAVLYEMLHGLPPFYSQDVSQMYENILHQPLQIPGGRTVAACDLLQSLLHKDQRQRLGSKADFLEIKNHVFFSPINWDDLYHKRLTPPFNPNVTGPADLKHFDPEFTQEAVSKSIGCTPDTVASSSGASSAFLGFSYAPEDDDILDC
# [2] = target: T1, Serine/threonine-protein kinase Sgk2 (Homo sapiens); conditions: at 10 µM
# [3] = target: T2, Serine/threonine-protein kinase Sgk3 (Homo sapiens) (UniProt Q96BR1); conditions: at 10 µM
# T2 sequence (whole entry): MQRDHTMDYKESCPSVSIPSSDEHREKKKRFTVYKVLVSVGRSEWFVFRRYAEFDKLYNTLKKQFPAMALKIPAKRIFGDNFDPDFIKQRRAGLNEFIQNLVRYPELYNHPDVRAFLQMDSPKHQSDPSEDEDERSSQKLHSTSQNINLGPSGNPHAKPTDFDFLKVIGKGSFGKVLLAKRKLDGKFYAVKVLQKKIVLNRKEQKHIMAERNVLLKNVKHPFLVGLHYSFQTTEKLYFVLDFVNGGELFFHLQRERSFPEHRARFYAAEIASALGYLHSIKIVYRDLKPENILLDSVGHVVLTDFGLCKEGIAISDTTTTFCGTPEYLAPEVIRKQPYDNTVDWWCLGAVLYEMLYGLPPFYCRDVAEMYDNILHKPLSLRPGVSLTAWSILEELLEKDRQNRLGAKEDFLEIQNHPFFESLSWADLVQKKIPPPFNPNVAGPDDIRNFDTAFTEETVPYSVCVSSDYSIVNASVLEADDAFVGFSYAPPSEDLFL
# [4] = target: Serine/threonine-protein kinase SIK1 (Homo sapiens) (UniProt P57059); conditions: at 1 µM
# [5] = target: SRSF protein kinase 1 (Homo sapiens) (UniProt Q96SB4); conditions: at 10 µM
# [6] = target: SRSF protein kinase 2 (Homo sapiens) (UniProt P78362); conditions: at 1 µM
# [7] = target: SRSF protein kinase 2 (Homo sapiens) (UniProt P78362); conditions: at 10 µM
# [8] = target: Serine/threonine-protein kinase 33 (Homo sapiens) (UniProt Q9BYT3); conditions: at 1 µM
# [9] = target: Serine/threonine-protein kinase 33 (Homo sapiens) (UniProt Q9BYT3); conditions: at 10 µM
# [10] = target: Serine/threonine-protein kinase PLK2 (Homo sapiens) (UniProt Q9NYY3); conditions: at 10 µM
# [11] = target: Tyrosine-protein kinase SYK (Homo sapiens) (UniProt P43405); conditions: at 1 µM
# [12] = target: Tyrosine-protein kinase SYK (Homo sapiens) (UniProt P43405); conditions: at 10 µM
# [13] = target: T3, Mitogen-activated protein kinase kinase kinase 7 (Homo sapiens) (UniProt O43318); conditions: at 1 µM
# T3 sequence (whole entry): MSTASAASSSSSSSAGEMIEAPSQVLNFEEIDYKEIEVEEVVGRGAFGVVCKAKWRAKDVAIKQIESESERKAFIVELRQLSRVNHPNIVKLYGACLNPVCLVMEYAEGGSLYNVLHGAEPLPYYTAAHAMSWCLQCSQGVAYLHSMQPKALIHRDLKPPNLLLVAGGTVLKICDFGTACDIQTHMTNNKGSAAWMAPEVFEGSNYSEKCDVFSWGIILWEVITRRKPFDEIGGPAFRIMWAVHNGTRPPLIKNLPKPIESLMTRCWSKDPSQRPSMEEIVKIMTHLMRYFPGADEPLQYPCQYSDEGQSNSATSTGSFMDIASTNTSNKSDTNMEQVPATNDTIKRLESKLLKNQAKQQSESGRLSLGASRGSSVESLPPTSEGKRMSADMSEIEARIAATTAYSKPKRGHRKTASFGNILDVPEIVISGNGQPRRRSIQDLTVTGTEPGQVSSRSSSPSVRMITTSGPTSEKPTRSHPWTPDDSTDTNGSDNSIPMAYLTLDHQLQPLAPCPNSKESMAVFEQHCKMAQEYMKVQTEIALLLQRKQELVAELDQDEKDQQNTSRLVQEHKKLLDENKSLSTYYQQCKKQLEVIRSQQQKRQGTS
# [14] = target: T3, Mitogen-activated protein kinase kinase kinase 7 (Homo sapiens); conditions: at 10 µM
# [15] = target: T4, Serine/threonine-protein kinase TAO1 (Homo sapiens) (UniProt Q7L7X3); conditions: at 10 µM
# T4 sequence (whole entry): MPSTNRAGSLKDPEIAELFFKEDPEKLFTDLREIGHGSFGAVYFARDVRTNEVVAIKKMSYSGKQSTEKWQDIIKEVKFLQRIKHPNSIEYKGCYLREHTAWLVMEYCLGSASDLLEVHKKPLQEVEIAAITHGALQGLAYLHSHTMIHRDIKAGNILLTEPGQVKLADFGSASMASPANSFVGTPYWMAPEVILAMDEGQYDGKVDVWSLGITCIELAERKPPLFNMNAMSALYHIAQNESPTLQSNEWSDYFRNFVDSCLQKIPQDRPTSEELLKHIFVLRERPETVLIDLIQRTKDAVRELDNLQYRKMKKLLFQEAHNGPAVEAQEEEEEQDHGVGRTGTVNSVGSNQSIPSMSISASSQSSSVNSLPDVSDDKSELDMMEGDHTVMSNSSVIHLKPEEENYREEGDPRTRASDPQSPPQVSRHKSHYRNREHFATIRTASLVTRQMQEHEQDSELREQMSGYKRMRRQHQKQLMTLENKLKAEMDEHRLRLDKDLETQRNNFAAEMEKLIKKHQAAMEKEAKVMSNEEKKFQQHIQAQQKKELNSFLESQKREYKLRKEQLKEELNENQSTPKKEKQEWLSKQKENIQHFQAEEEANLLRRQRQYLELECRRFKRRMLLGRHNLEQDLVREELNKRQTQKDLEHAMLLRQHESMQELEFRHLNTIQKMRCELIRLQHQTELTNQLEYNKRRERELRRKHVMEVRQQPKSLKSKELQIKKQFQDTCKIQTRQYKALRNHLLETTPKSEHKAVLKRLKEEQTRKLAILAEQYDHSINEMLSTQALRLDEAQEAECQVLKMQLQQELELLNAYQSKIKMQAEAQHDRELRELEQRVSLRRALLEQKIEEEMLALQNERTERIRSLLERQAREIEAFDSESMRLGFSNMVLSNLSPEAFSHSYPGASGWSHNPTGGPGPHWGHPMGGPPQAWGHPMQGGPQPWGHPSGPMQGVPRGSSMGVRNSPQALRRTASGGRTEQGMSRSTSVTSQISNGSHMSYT
# [16] = target: T2, Serine/threonine-protein kinase Sgk3 (Homo sapiens); conditions: at 1 µM
# [17] = target: Serine/threonine-protein kinase SIK1 (Homo sapiens) (UniProt P57059); conditions: at 10 µM
# [18] = target: SRSF protein kinase 1 (Homo sapiens) (UniProt Q96SB4); conditions: at 1 µM
# [19] = target: Serine/threonine-protein kinase PLK2 (Homo sapiens) (UniProt Q9NYY3); conditions: at 1 µM
# [20] = target: T4, Serine/threonine-protein kinase TAO1 (Homo sapiens); conditions: at 1 µM
# Sequence of SRSF protein kinase 1 (Homo sapiens) (Q96SB4 whole entry): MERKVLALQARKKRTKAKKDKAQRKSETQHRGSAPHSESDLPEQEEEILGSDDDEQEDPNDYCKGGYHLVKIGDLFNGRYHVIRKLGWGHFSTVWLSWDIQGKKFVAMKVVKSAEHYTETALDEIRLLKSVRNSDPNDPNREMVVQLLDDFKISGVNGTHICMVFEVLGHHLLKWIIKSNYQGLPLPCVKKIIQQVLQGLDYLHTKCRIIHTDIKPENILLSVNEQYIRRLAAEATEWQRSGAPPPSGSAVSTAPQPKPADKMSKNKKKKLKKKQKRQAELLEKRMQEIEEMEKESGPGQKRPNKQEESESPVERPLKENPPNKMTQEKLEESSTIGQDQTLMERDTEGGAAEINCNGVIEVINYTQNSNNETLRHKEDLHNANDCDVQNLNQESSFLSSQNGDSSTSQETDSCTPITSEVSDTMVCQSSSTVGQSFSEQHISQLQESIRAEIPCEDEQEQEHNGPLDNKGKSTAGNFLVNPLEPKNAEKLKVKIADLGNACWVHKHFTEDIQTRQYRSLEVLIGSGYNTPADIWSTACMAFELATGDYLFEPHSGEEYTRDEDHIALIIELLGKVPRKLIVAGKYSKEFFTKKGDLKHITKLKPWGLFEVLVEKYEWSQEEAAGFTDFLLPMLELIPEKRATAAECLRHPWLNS
# Sequence of Serine/threonine-protein kinase 33 (Homo sapiens) (Q9BYT3 whole entry, looked up): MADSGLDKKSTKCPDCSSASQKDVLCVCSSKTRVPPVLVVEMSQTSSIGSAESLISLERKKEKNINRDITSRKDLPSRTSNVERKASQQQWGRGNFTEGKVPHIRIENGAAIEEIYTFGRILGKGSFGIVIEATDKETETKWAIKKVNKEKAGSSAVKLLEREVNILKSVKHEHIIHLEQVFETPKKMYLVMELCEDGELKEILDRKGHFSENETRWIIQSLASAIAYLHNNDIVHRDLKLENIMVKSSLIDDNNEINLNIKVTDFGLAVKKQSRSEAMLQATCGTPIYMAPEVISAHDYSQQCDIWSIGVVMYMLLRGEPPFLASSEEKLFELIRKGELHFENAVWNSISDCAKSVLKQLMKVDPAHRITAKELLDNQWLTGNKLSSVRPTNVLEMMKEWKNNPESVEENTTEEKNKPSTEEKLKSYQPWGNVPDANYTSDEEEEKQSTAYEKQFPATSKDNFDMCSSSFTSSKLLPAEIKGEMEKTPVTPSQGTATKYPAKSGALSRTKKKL
# Sequence of Serine/threonine-protein kinase SIK1 (Homo sapiens) (P57059 whole entry): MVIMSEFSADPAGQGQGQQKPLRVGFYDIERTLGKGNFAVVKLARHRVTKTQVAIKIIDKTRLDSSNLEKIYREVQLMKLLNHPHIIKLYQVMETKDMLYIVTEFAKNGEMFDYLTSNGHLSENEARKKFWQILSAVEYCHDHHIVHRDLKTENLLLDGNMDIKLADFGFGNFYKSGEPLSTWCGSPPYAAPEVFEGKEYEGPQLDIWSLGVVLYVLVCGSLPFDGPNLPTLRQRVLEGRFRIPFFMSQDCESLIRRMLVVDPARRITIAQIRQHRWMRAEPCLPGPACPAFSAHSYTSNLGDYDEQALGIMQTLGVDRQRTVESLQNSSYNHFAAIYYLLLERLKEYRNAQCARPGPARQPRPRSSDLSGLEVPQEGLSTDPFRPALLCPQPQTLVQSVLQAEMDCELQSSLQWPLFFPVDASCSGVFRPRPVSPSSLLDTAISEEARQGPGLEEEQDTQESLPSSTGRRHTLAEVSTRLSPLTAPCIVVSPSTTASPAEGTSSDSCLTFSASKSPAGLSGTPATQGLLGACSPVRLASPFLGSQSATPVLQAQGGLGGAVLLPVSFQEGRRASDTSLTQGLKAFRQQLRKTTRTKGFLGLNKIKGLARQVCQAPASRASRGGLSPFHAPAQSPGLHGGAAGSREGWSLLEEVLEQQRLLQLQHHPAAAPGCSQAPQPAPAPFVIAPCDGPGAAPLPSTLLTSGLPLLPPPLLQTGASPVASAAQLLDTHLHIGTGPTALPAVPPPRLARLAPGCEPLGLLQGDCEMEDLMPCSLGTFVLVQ
# Sequence of SRSF protein kinase 2 (Homo sapiens) (P78362 whole entry, looked up): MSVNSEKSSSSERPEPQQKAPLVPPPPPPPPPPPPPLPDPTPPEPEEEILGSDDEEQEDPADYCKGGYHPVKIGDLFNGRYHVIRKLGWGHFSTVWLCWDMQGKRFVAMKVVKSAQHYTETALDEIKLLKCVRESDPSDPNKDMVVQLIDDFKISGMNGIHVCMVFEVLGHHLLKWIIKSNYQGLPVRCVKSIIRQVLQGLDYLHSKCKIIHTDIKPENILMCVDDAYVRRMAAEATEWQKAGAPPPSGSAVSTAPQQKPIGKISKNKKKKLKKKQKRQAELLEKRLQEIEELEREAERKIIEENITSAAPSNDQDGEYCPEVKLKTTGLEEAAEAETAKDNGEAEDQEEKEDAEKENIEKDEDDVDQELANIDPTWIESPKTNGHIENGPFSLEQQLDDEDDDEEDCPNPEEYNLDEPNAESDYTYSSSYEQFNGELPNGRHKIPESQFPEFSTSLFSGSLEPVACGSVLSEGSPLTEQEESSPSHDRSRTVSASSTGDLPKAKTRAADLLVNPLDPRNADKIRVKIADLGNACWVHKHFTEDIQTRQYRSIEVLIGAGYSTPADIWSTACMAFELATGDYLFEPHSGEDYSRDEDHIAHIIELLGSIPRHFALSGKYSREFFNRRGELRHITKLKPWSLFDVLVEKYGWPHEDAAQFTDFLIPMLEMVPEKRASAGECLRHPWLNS
# Sequence of Serine/threonine-protein kinase PLK2 (Homo sapiens) (Q9NYY3 whole entry, looked up): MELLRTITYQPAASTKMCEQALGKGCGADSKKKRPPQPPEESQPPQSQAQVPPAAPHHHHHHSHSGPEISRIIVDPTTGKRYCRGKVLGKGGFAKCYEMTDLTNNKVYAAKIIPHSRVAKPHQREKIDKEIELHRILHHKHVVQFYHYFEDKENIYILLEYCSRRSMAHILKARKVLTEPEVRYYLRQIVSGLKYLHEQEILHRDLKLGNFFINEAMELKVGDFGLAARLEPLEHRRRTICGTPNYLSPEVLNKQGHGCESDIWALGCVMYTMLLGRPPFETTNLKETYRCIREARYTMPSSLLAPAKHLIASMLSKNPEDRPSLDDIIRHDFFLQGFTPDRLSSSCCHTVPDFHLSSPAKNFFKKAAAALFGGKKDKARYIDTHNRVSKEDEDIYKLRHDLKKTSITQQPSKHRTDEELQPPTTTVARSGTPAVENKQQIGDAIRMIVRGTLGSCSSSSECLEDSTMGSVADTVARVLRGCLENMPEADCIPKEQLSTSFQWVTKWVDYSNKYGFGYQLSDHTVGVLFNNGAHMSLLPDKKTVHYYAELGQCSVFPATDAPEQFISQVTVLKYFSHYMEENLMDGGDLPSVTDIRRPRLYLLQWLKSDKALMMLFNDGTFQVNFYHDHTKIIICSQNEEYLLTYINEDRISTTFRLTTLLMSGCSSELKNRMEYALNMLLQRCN
compound,measurement,setting,value
COc1ccc2c(c[n+](C)c3c4cc5c(cc4ccc23)OCO5)c1OC,residual activity,[1],130%
same,residual activity,[2],65%
same,residual activity,[3],79%
same,residual activity,[4],92%
same,residual activity,[5],98%
same,residual activity,[6],96%
same,residual activity,[7],96%
same,residual activity,[8],97%
same,residual activity,[9],92%
same,residual activity,[10],71%
same,residual activity,[11],132%
same,residual activity,[12],82%
same,residual activity,[13],92%
same,residual activity,[14],94%
same,residual activity,[15],87%
COc1cc2ncnc(Nc3ccc(OCc4ccccc4)cc3)c2cc1OC,residual activity,[1],89%
same,residual activity,[2],96%
same,residual activity,[16],115%
same,residual activity,[3],108%
same,residual activity,[4],82%
same,residual activity,[17],103%
same,residual activity,[18],102%
same,residual activity,[5],116%
same,residual activity,[6],108%
same,residual activity,[7],104%
same,residual activity,[8],100%
same,residual activity,[9],105%
same,residual activity,[19],108%
same,residual activity,[10],105%
same,residual activity,[11],116%
same,residual activity,[12],82%
same,residual activity,[13],99%
same,residual activity,[14],96%
same,residual activity,[20],108%
same,residual activity,[15],91%
COc1ccc(C(=O)Nc2sc3c(c2C(N)=O)CCCC3)cc1OC,residual activity,[16],74%
COc1cc2nccc(Oc3ccc(NC(=S)NC(=O)c4ccccc4C)cc3)c2cc1OC,residual activity,[16],97%
O=C1Cc2c([nH]c3ccc(Br)cc23)-c2ccccc2N1,residual activity,[16],91%
Nc1ncnc2c1c(-c1ccc(Oc3ccccc3)cc1)cn2C1CCCC1,residual activity,[16],104%
O=C1Nc2ccc(Cl)cc2/C1=C/c1cc(Cl)c(O)c(Cl)c1,residual activity,[16],95%
Oc1n[nH]c2nnc(-c3c(-c4ccccc4)nn4ccccc34)cc12,residual activity,[16],92%
O=[N+]([O-])/C=C/c1ccc2c(c1)OCO2,residual activity,[1],89%
same,residual activity,[2],66%
same,residual activity,[16],110%
same,residual activity,[3],87%
same,residual activity,[4],100%
same,residual activity,[17],112%
same,residual activity,[18],111%
same,residual activity,[5],99%
same,residual activity,[6],97%
same,residual activity,[7],98%
same,residual activity,[8],93%
same,residual activity,[9],89%
same,residual activity,[19],102%
same,residual activity,[10],102%
same,residual activity,[11],123%
same,residual activity,[12],82%
same,residual activity,[13],92%
same,residual activity,[14],90%
same,residual activity,[20],101%
same,residual activity,[15],98%
Cn1sc(=O)n(Cc2ccccc2)c1=O,residual activity,[16],99%
c1cc(-c2cnn3cc(-c4ccc(OCCN5CCCCC5)cc4)cnc23)ccn1,residual activity,[1],81%
same,residual activity,[2],48%
same,residual activity,[3],78%
same,residual activity,[4],43%
same,residual activity,[17],9%
same,residual activity,[19],82%
same,residual activity,[10],85%
same,residual activity,[12],59%
same,residual activity,[13],57%
same,residual activity,[14],13%
O=C(c1ccccc1)c1ccc(N2CCOCC2)cc1O,residual activity,[16],97%
CC(C)(C)n1nc(Cc2cccc3ccccc23)c2c(N)ncnc21,residual activity,[16],106%
CC(C)[C@H](CO)Nc1nc(Nc2cccc(Cl)c2)c2ncn(C(C)C)c2n1,residual activity,[3],97%
same,residual activity,[4],85%
same,residual activity,[17],16%
same,residual activity,[18],52%
same,residual activity,[5],-1%
same,residual activity,[6],32%
same,residual activity,[7],2%
same,residual activity,[8],89%
same,residual activity,[9],53%
same,residual activity,[19],101%
same,residual activity,[10],86%
same,residual activity,[11],102%
same,residual activity,[12],60%
same,residual activity,[13],73%
same,residual activity,[14],20%
same,residual activity,[20],82%
same,residual activity,[15],26%
